PubChem BioAssay AID602420 (Johns Hopkins Ion Channel Center, 2012)
Hit rate of the full screen: of about 2,300 compounds, about 430 (19%) were called active.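 How the source made its calls: active means remaining agonist calcium response no higher than 100% minus 3 SD of agonist-only control wells, with starting fluorescence near control levels; inactive means the rest.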 The list is a sample of the results.

Each compound was assayed against Mas-related G-protein coupled receptor member X1 (Homo sapiens) (UniProt Q96LB2) (assay: blockers of BAM8-22 MrgX1 calcium response – HEK293 cells, Fluo-4 calcium flux, confirmation (AID 602420)). Conditions: MrgX1-HEK293, BAM8-22 calcium flux, at 10 µM; hits give low values.
Chain of Mas-related G-protein coupled receptor member X1 (Homo sapiens) (Q96LB2 whole entry, looked up): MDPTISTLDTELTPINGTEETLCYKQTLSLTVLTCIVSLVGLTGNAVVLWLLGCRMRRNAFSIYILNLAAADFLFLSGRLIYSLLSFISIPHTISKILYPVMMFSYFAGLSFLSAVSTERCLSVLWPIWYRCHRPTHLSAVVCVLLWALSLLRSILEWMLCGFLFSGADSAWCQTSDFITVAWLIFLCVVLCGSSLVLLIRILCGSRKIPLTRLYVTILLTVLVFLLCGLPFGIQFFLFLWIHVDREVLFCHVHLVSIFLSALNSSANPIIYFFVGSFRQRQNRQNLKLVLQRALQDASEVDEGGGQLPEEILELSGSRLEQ

Structure (SMILES) | remaining BAM8-22 calcium response % of control (hits give low values)
Cc1ccc(C(C(=O)NC2CCCCC2)N(C(=O)c2csnn2)C2CC2)o1 (stereo unspecified) | inactive
Cc1ccc2nc(-c3ccc(NC(=O)c4cccnc4)cc3)oc2c1 | 67.5% (active)
O=C(Nc1ccc(Cl)cc1)Nc1ccc(Oc2cccnc2)nc1 | 80.3% (active)
CCC(C)c1ccccc1N1CC(C(=O)N2CCN(S(=O)(=O)c3ccc(F)cc3)CC2)CC1=O (stereo unspecified) | 84.2% (active)
Cc1ccc(Nc2nc(-c3ccc(O)cc3O)cs2)nc1 | 82.3% (active)
CC(C)OCCCNc1ncnc2c1[nH]c1ccc(F)cc12 | inactive
CCOC(=O)c1c(C)[nH]c(=S)c(C#N)c1-c1ccccc1 | inactive
O=C(Cc1ccccn1)c1ccc(O)cc1O | 77.8% (active)
COc1cc(CCC(=O)Nc2ccncc2Cl)cc(OC)c1OC | inactive
Cc1cc(Br)ccc1NC(=O)c1cnc(N2CCN(c3ccccn3)CC2)c2ccccc12 | 72.4% (active)
CN(C)CCn1c(=S)[nH]c2ccc(Cl)cc2c1=O | inactive
CC(Oc1ccc(F)cc1)C(=O)Nc1ccccc1C(=O)NC1CC1 (stereo unspecified) | inactive
FC(F)(F)c1cc(-c2cccs2)nc(NCc2ccco2)n1 | inactive
O=C(Nc1ccccc1Cl)N1CCN(c2ccc3nncn3n2)CC1 | inactive
C=CCNC(=O)c1csc(-c2ccccc2)n1 | inactive
Cc1ccc2cc(/C=N/Nc3ccc(C(=O)O)cc3)c(Cl)nc2c1 | 37.2% (active)
S=C(NCc1ccc(Cl)cc1)NC12CC3CC(CC(C3)C1)C2 | 68.5% (active)
Cc1cccc(NC(=O)COc2ccccc2C)n1 | inactive
O=C(Nc1ccc(Br)cc1F)C1CC(=O)N(C2CCCCC2)C1 (stereo unspecified) | inactive
Cc1cc(=O)oc2cc(NC(=O)C3CC(=O)N(Cc4ccccc4)C3)ccc12 (stereo unspecified) | inactive
COCCCNC(=O)C1CCN(c2ccc(N3CCOCC3)nn2)CC1 | inactive
CCOc1cc(-c2conc2N)cc(OCC)c1OCC | inactive
CCCCCCCCCCOC(=O)Cn1c(COc2ccc(C)cc2)[n+](C)c2ccccc21 | inactive
Cc1nc(N2CCN(c3ccccn3)CC2)c2c(C)c(C(=O)Nc3ccc(F)c(Cl)c3)sc2n1 | 70.4% (active)

Structure (SMILES) | remaining BAM8-22 calcium response % of control (hits give low values)
Cc1cc(C)cc(NC(=S)NCCc2c[nH]c3ccccc23)c1 | inactive
O=C(COc1ccc(Cl)cc1)NC(=S)Nc1ccccc1N1CCOCC1 | inactive
Cc1nccn1CCC1CCCCN1C(=O)CCc1nnc(-c2ccsc2)o1 (stereo unspecified) | inactive
CN1C(CC(=O)Nc2ccc(Br)cc2)c2ccccc2CC1(C)C (stereo unspecified) | inactive
CCN(C(=O)CSc1nnc2ccccn12)C1CCS(=O)(=O)C1 (stereo unspecified) | inactive
CCOC(=O)C1=C(O)/C(=C/c2cc(C)n(-c3ccccc3)c2C)N=C1C | inactive
O=C1CCCN1CCCNC(=S)Nc1ccc(F)c(Cl)c1 | 67.5% (active)
CC(=O)Nc1ccc(OC(=O)COc2ccc(Br)cc2)cc1 | inactive
FC(F)Oc1ccc(NC(=S)NCc2ccco2)cc1Cl | inactive
CCc1cc2c(SCC(=O)Nc3ncc(Cl)c(C)c3Cl)ncnc2s1 | inactive
Cc1cc(C)n(CCNC(=O)CC2C(=O)NCCN2Cc2ccc(C)o2)n1 (stereo unspecified) | inactive
C=CCSc1nc(Cc2ccc(Cl)cc2)nc2ccccc12 | inactive
C(=N\n1cnnc1)/c1cccnc1 | inactive
Cc1cccn2c(=O)c(/C=C3\SC(=S)N(CC(C)C)C3=O)c(NCCCOC(C)C)nc12 | 63.8% (active)
O=C1CCCc2c1nc(-c1cccc(Cl)c1)n2O | inactive
CCOC(=O)c1c(NC(=O)CNC2CCCc3ccccc32)sc(C(N)=O)c1C (stereo unspecified) | inactive
COC(=O)c1sccc1NS(=O)(=O)c1ccc(F)cc1F | 80% (active)
CCOc1ccc(NC(=O)CCNC(=O)c2ccc(Br)cc2)cc1 | inactive
COc1cccc(CNC(=O)C2CCN(S(=O)(=O)c3cccc4cccnc34)CC2)c1 | inactive
COCC(C)NC(=O)c1ccc(Cl)c(Cl)c1 (stereo unspecified) | inactive
CC1CCN(S(=O)(=O)c2nnc(NC(=O)COc3ccccc3F)s2)CC1 | inactive
CCOC(=O)c1c(NC(=O)CSc2cn(CC)c3ccccc23)sc2c1CCC2 | 85% (active)
CCNC(=O)c1c(O)c2cccc3c2n(c1=O)CC3 | inactive
O=C(O)CSC(NC(=O)c1cccnc1)(C(F)(F)F)C(F)(F)F | inactive

Structure (SMILES) | remaining BAM8-22 calcium response % of control (hits give low values)
Clc1ccc(C=NC23CN4CN(CN(C4)C2)C3)cc1 | inactive
COc1ccc(S(=O)(=O)N2CCN(C(=O)NC3CCCCC3)CC2)cc1 | inactive
COc1ccc(C(=O)Nc2c(N)nc(SCC(=O)N3CCC(C)CC3)[nH]c2=O)cc1OC | 83.1% (active)
CCN(CC)CC(=O)Nc1nn(-c2ccccc2)nc1C(N)=O | inactive
CCc1cc(=O)oc2cc(C)cc(OCC(=O)N3CCC[C@@H]3C(=O)O)c12 | inactive
O=C(Cc1nc2ccccc2[nH]c1=O)c1ccc(Cl)cc1 | 64.3% (active)
CCc1ccc2nc3sc(C(=O)Nc4nnc(CC)s4)c(N)c3cc2c1 | inactive
Cc1ccc(Cc2cnc(N)s2)o1 | inactive
CC(C)NC(=S)Nc1cccc2cnccc12 | 82.2% (active)
COC(=O)c1c(NC(=O)c2c(Cl)cnn2C)sc(C)c1C | inactive
O=C(CSc1nncn1-c1cccnc1)N1CCOCC1 | inactive
COc1cccc(CCNC(=O)COc2cccc3c2OC(C)(C)C3)c1 | inactive
CCCCOC(=O)CNc1nnc(SCC(=O)OCC)[nH]c1=O | 70.5% (active)
CCOC(=O)Cc1csc(SCc2cc(=O)oc3cc(O)ccc23)n1 | 85.3% (active)
CCS(=O)(=O)c1ccc2c(c1)N(S(=O)(=O)c1ccccc1)CC(C(=O)O)O2 (stereo unspecified) | inactive
CCOC1CCCCC1NS(=O)(=O)c1ccc(Cl)cc1 (stereo unspecified) | inactive
O=C(C1CCN(S(=O)(=O)c2cnc[nH]2)CC1)N1CCN(Cc2ccc3c(c2)OCO3)CC1 | inactive
CCOc1ccc(C(=O)NC2CCN(S(=O)(=O)CC)CC2)cc1 | inactive
CC(=O)N(C1=C(Cl)C(=O)c2ccccc2C1=O)c1ccc(C(=O)O)cc1 | inactive
Clc1ccc(-c2nc3ccccn3c2CN2CCSCC2)cc1 | inactive
COCc1nnc(NC(=O)c2ccc3c(c2)OCO3)s1 | inactive
CCOC(=O)Nc1ccc2c(c1)N(C(=O)CCN1CCN(CCO)CC1)c1ccccc1CC2 | inactive
COc1ccc(-n2c(SCC(=O)NCc3ccco3)nnc2-c2c[nH]c3ccccc23)cc1 | inactive
Cc1ccc(CS(=O)(=O)c2ncc(Cl)c(C(=O)Nc3nnc(C)s3)n2)cc1 | 81.2% (active)

Structure (SMILES) | remaining BAM8-22 calcium response % of control (hits give low values)
CCSc1nsc(NC(=O)Nc2cccc(C(C)=O)c2)n1 | inactive
COc1cc(C2/C(=C(\O)c3ccc4c(c3)CC(C)O4)C(=O)C(=O)N2Cc2ccco2)ccc1O (stereo unspecified) | inactive
CCC1CCCCN1CCNC(=O)c1[nH]c(C)c(C(C)=O)c1C (stereo unspecified) | inactive
C=CCOc1cccc(C2C(C(=O)c3ccc(C)o3)=C(O)C(=O)N2c2nnc(C)s2)c1 (stereo unspecified) | 63.9% (active)
COc1ccc(S(=O)(=O)N2CCOCC2)c(C)c1C | inactive
CCOC(=O)c1cn(Cc2cccc(C)c2)nn1 | inactive
CCOC(=O)CNC(=O)CSc1nc2cccnc2n1CC | inactive
Cc1cc(Nc2cc(N3CCN(C)CC3)nc(Sc3ccc(NC(=O)C4CC4)cc3)n2)n[nH]1 | 84% (active)
C=CCNC(=O)c1cc(-c2ccccc2O)on1 | 84.3% (active)
CN(c1cccc(NC(=O)Nc2ccc(Cl)cc2)c1)S(C)(=O)=O | 44.9% (active)
CCc1nnc(NC(=O)CSc2nc3c(c(=O)n2-c2ccccc2OC)SCC3)s1 | inactive
Cc1cccc(-n2c(Cc3cc(=O)[nH]c(=O)[nH]3)nnc2SC(C)C)c1 | inactive
CCN(CC)c1ccc(C2C3CCCCC3(O)CCN2CC(=O)Nc2ccccc2)cc1 (stereo unspecified) | inactive
O=C(CN1CCN(c2ccccn2)CC1)NC1CCCCC1 | inactive
COc1cc2c(cc1O)C(SC)=NC(C)(C)C2 | 85.2% (active)
CN(CC(=O)Nc1ccccc1Cl)C(=O)COc1cccc2c1OC(C)(C)C2 | inactive
CC(C)(C)n1c(=O)[nH]c2c(c1=O)CCC2 | inactive
c1ccc(-c2[nH]ncc2-c2nc3ccccc3[nH]2)cc1 | inactive
O=C(c1cccs1)C1C(c2ccc(Br)cc2)NC(=S)NC1(O)C(F)(F)F (stereo unspecified) | inactive
CC(=O)N(C)c1ccc(NC(=O)C(F)(F)F)cc1 | inactive
Cc1ccc2nc(-c3ccc(NC(=O)CN(C)S(=O)(=O)c4ccccc4)cc3)sc2c1 | inactive
O=C(c1ccc(O)cc1)c1ccc(C(=O)O)c(C(=O)O)c1 | inactive
O=C(CSc1c2c(nc3ccc(Cl)cc13)CCCC2)NCc1ccco1 | inactive
O=S(=O)(c1ccc2ccccc2c1)N1CCN(S(=O)(=O)N2CCOCC2)CC1 | inactive

Structure (SMILES) | remaining BAM8-22 calcium response % of control (hits give low values)
Cc1ccc(-c2nn(C(C)(C)C)c3ncnc(N)c23)cc1 | inactive
O=c1cc(CSc2ccccn2)nc(N2CCN(c3ccccc3)CC2)[nH]1 | inactive
O=C(COC(=O)C1CCN(S(=O)(=O)c2ccc3c(c2)OCCO3)CC1)Nc1ccccc1OC(F)F | inactive
COCCNC(=O)Nc1ccc2nc(-c3ccco3)c(-c3ccco3)nc2c1 | inactive
O=C(NC1CCCCC1)C1c2ccccc2C(=O)N1Cc1ccco1 (stereo unspecified) | inactive
O=C(Cn1c(-c2cncs2)nc2ccccc21)NC1CCCC1 | inactive
N#CC1=C(N)Oc2c(sc3ccccc23)C1c1ccco1 (stereo unspecified) | inactive
Cc1ccc(C(=O)COC(=O)CCN2C(=O)C3C4CC(C(Br)C4Br)C3C2=O)cc1 (stereo unspecified) | inactive
CCCCC(=O)Nc1ccc2c(c1)C(=O)NC2=O | inactive
O=C(CSc1ncccn1)NC(=O)NCc1ccccc1 | inactive
CCCCCCCCCCOC(=O)Cn1c(COc2cccc(OC)c2)[n+](C)c2ccccc21 | 53.5% (active)
CCOC(=O)C1=C(O)CSC1=Nc1cccc(Cl)c1 | inactive
COc1ccc(C(=O)NC2CCCc3c2cnn3-c2cccc(C)c2C)c(OC)n1 (stereo unspecified) | 28.5% (active)
Cc1nn(-c2ccccc2)c2c1C(c1ccc(F)cc1)C(C#N)=C(N)O2 (stereo unspecified) | inactive
COc1ccccc1Oc1nc(-c2cccnc2)nc2ccccc12 | inactive
COc1ccc([N+](=O)[O-])cc1NC(=O)COC(=O)/C=C/c1ccco1 | inactive
O=C(CN1CCN(c2ccc(Cl)cc2)CC1)N1CCCC1 | inactive
CCOc1ccccc1C1CC(c2ccc(Cl)cc2)Nc2nc(N)nn21 (stereo unspecified) | inactive
Cc1nn(-c2ccccc2)c(C)c1NC(=O)COc1ccc(Cl)cc1Cl | inactive
COc1ccc(C(=O)CSc2n[nH]c(N)n2)cc1 | inactive
